Laboratory results: PubChem BioAssay AID1321 (The Scripps Research Institute Molecular Screening Center, 2008)
Among all 220,000 compounds or so, about 2,600 (1.2%) were called active. Only a selection was taken, and actives are over-represented in it overall. A number with no mark means an inactive call.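 The calls were made as follows: active = activation above the mean of all tested compounds plus 3 SD, set per screening run (cut at about 8.8% in these data); inactive = the rest.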

target: Wee1-like protein kinase (Homo sapiens) (UniProt P30291); test: Wee1 degradation inhibitors, primary screen, cell-based, HeLa, Wee1K328M-luciferase, luminescence (AID 1321); settings: HeLa Luc-Wee1K328M stability, at 5 µM, stronger effect = higher value, 100% = proteasome inhibitor MG132 effect;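 also: cells exposed to compound for 20 h before luminescence read; 0% = DMSO alone and 100% = MG132 at 30 µM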

In order of falling reporter increase:
1. CS/C(=C\C(=O)c1ccco1)Nc1ccccc1Cl  6.17%
2. CCN(CC)CCCN=Cc1c(O)n(-c2ccc(C)cc2)c(=O)c2ccccc12  5.68%
3. CC(=O)OCCOCn1cnn2c(=O)c(Br)c(C)nc12  5.31%
4. CC(C)(C)n1nnnc1C(c1cccs1)N(Cc1cccnc1)CC1CCCO1 (centres undefined)  4.79%
5. COc1ccc(NC(=S)NC2CCS(=O)(=O)C2)cc1 (centres undefined)  4.7%
6. CCn1c(SCC(=O)c2ccc3ccccc3c2)nnc1-c1cccs1  4.66%
7. O=S(=O)(Cc1noc(-c2ccc(OC(F)(F)F)cc2)n1)c1ccc(F)cc1  4.61%
8. COc1ccccc1N1CCN(C(=O)CSc2ncnc3c2cnn3-c2ccc(C)c(C)c2)CC1  3.89%
9. Cc1[nH][nH]c(=O)c1N=Nc1ccccc1  3.8%
10. CCC(C(=O)OCC(=O)Nc1ccccc1-c1ccccc1)c1ccccc1 (centres undefined)  3.65%
11. COc1ccccc1OCCOc1ccc(/C=N/n2cnnc2)cc1  3.34%
12. COc1ccc(/C(C)=N/N2CCOCC2)c(O)c1  3.27%
13. Cc1ccc2c(N)c(C(=O)c3ccccc3)sc2n1  3.2%
14. Cn1c(SCC(=O)N/N=C/c2ccc(O)c(O)c2)nc2ccccc21  3.18%
15. CC(C)(C)c1ccc(/C=C/C(=O)NC2CCS(=O)(=O)C2)cc1 (centres undefined)  2.93%
16. O=C(CN1CCSCC1)N/N=C/c1ccc(Cl)cc1  2.89%
17. O=S(=O)(c1ccccc1)N1CN(Cc2ccc(F)cc2)c2nc3ccccc3nc21  2.39%
18. O=C1CC(Cc2ccc(Cl)cc2)C(=O)N1c1cc(Cl)ccn1 (centres undefined)  2.19%
19. O=C(NCCCN1CCCCCC1)c1ccc(N2CCCC2=O)cc1  2.16%
20. COc1ccc(CN(Cc2ccc(OC)cc2)C(=O)c2cccs2)cc1  1.79%
21. COc1ccc(C(C)=O)cc1COc1ccc(Cl)c(C)c1  1.76%
22. Cc1cccc(-[n+]2c(-c3cccc(Br)c3)[nH]c3nc4ccccc4nc32)c1  1.73%
23. CCOc1ccc(CN(Cc2ccco2)S(=O)(=O)c2ccc(-n3cnnn3)c(OC)c2)cc1  1.7%
24. CC(C)c1cc(CN2CCOCC2)cc(C(C)C)c1O  1.64%
25. CC(C)N(C(=O)c1ccc(-c2ccccc2F)cc1)C(C)C  1.6%
26. O=C(N/N=C/c1ccco1)c1ccc(NC(=O)C2CC2)cc1  1.48%
27. Cc1[nH][nH]c(=O)c1C(c1ccc2c(c1)OCO2)c1c(C)[nH][nH]c1=O  1.31%
28. CCCc1c(C(=O)O)cnn1-c1ccc(Cl)cc1  1.14%
29. Cc1nc2sc3c(c2c(=O)n1NC(=O)CCl)CCCC3  1.1%
30. CC12C(=O)N(c3ccccc3)C(=O)C1C(c1ccccc1)N1CCCN12 (centres undefined)  1.06%
31. O=[N+]([O-])c1ccc(N2CCSCC2)cc1O  1.05%
32. Cc1cc(NC(=O)OC(C)C)ccc1-c1ccc(NC(=O)OC(C)C)cc1C  0.84%
33. CCOC(=O)c1sc2nc(SC)nc(-c3ccccc3)c2c1N  0.82%
34. O=C(Cc1ccccc1)NCc1ccc(F)cc1  0.79%
35. C=CCc1ccc(OCCOc2cccc(/C=N/n3cnnc3)c2)c(OC)c1  0.6%
36. CC(NS(=O)(=O)c1ccccc1)c1n[nH]c(=S)n1-c1ccccc1 (centres undefined)  0.56%
37. COc1ccc(NS(=O)(=O)c2ccc(N3CCOCC3)c(NC(=O)c3ccccc3Br)c2)cc1  0.37%
38. COc1cccc(OCC(=O)Nc2ccccc2C(N)=O)c1  0.36%
39. COc1ccc(N(Cc2ccccc2)S(=O)(=O)c2cccc(C(=O)O)c2)cc1  0.36%
40. Cc1cccc(OCC(=O)NC(=S)Nc2ccccc2N2CCOCC2)c1  0.28%
41. O=C1CC2(CC(c3ccc(Cl)cc3)=NO2)C(=O)N1c1ccccc1 (centres undefined)  0.07%
42. CC1CCC(NC(=O)c2ccc(N3CCCC3=O)cc2)CC1 (centres undefined)  0.06%
43. O=C(COc1ccc([N+](=O)[O-])cc1Cl)Nn1cnnc1  -0.06%
44. O=C(N/N=C/c1ccco1)c1ccc(C(=O)N/N=C/c2ccco2)o1  -0.09%
45. COc1ccc(OCC(=O)OCC(=O)Nc2ccc(S(=O)(=O)N3CCCCC3)cc2)cc1  -0.17%
46. CC1=NOC(=O)/C1=C\c1ccccc1  -0.32%
47. CC(C)Oc1ccc(C(=O)NC(C)(C)CO)cc1  -0.33%
48. O=C(CCCCCN1C(=O)c2cccc3cccc(c23)C1=O)NCc1ccco1  -0.37%
49. O=C(NC(=O)c1cc(OCC(F)(F)F)ccc1OCC(F)(F)F)Nc1ccccc1  -0.42%
50. Cc1nc(N2CCCCC2)sc1C=O  -0.49%
51. Cc1ccc(OCC(=O)N/N=C/c2ccncc2)cc1  -0.52%
52. COC(=O)c1sc(NC(=S)NC(=O)c2ccc(C)cc2)nc1C  -0.57%
53. CCCCCCCCCCCCN1C(=O)CSC1c1cccnc1 (centres undefined)  -0.61%
54. COc1ccc(-c2cc(C(=O)NCCCn3ccnc3)no2)cc1  -0.75%
55. NNC(=O)C1CCCn2c1nc1sc3c(c1c2=O)CCCC3 (centres undefined)  -0.79%
56. Cc1ccc2c(Cl)c(C(=O)Nc3nn[nH]n3)sc2c1  -0.87%
57. COC(=O)C1=C(N)Oc2cc(C)[nH]c(=O)c2C1c1ccc(Cl)cc1 (centres undefined)  -0.92%
58. Cn1c(NC(=O)c2ccc3c(c2)OCO3)cc(=O)n(C)c1=O  -1.07%
59. C=CCN(C(=O)Nc1ccc2c(c1)nc(C)n2C)c1ccccc1  -1.11%
60. CN(C)CCCN(Cc1cc2cc3c(cc2[nH]c1=O)OCCO3)C(=O)NC1CCCCC1  -1.12%
61. CCOC(=O)C(=O)C1C(=O)Nc2ccccc21 (centres undefined)  -1.16%
62. Cc1ccc(C(=O)NNc2ncnc3ccccc23)cc1  -1.2%
63. COc1ccc(CCNC(=O)COC(=O)C2CCCCC2)cc1  -1.3%
64. CCOc1ccc(-n2cnc3c(=O)[nH]c(N)nc32)cc1  -1.45%
65. COc1cc(/C=N\Nc2nc(-c3cccs3)c(NC(C)=O)s2)ccc1O  -1.53%
66. O=C(CSc1nnc(SCc2ccc(F)cc2)s1)Nc1ccc(C(=O)O)cc1  -1.55%
67. Cc1nc2cc(NC(=O)Nc3cccc(F)c3)ccc2n1C  -1.84%
68. COc1ccc(CCNC(=O)C(=O)NCC2CCNCC2)cc1OC  -1.92%
69. CCN(CC)CCn1cnc2c1c(=O)n(CCOC(=O)c1cc(OC)c(OC)c(OC)c1)c(=O)n2C  -2.15%
70. O=C(CSc1nnc(-c2cccs2)n1-c1ccccc1)N1CCN(C(=O)c2ccco2)CC1  -2.17%
71. CCOC(=O)CN(C(=O)COc1nc(C)cc(C)c1C#N)c1ccc(Cl)cc1  -2.18%
72. Cn1c(SCC(=O)Nc2ccc(Cl)cc2)nc(O)cc1=O  -2.26%
73. COc1ccc(NC(=O)c2cn(-c3ccccc3)nc2SC)cc1  -2.29%
74. CN(CCC1CCOCC1)Cc1cn[nH]c1-c1ccc(-c2ccccc2)cc1  -2.58%
75. COc1ccc(-c2[nH]ncc2CN(C)Cc2cc(C)[nH]n2)c(F)c1  -2.83%
76. Cc1ccc(F)cc1NC(=O)N1CCCN(c2ccc(C(F)(F)F)cn2)CC1  -2.91%
77. CCOc1ccc(N2CC(C(=O)N/N=C/c3sccc3C)CC2=O)cc1 (centres undefined)  -2.91%
78. CCOc1cc2c(Cl)ncnc2c(OCC)c1OCC  -3.14%
79. c1c2c(cc3sc(N4CCCCC4)nc13)OCCO2  -3.23%
80. Cc1cc(C(F)(F)F)c(C#N)c(SCC(=O)NC2CC2)n1  -3.28%

With `CC(C)Oc1ccc(C(=O)Nc2cc(=O)n(C)c(=O)n2C)cc1` the reporter increase was 11% (active).
In the case of `Nc1[nH][nH]c(=O)c1N=Nc1ccc2c(c1)OCO2`, the reporter increase was 9.03% (active).
For `CCN(CC)C(=O)c1sc2nc(-c3ccccc3)ccc2c1N`, the reporter increase was 15.4% (active).
With `O=C(CNCc1ccc(F)cc1)Nc1ccccc1-c1ccccc1` the reporter increase was 11.8% (active).
In the case of `COc1ccc(NC(=O)COC(=O)CNC(=O)C2CCCCC2)cc1`, the reporter increase was 11.6% (active).
For `Cc1ccc(COc2ccc(/C=N/NC(=O)CN3CCCCC3)cc2)cc1`, the reporter increase was 22.3% (active).
For `COc1ccc(-c2ccc(OC(=O)NC3CCS(=O)(=O)C3)cc2)cc1` (centres undefined), the reporter increase was 9.29% (active).
With `CCCNC(=O)NCc1ccc(N2CCCC2=O)cc1` the reporter increase was 10.3% (active).
In the case of `CCOc1ccc(CN(Cc2ccco2)C(c2cccs2)c2nnnn2C(C)(C)C)cc1` (centres undefined), the reporter increase was 9.99% (active).
With `O=C(CSc1nnc(-c2cccs2)n1Cc1ccccc1)N1CCc2ccccc2C1` the reporter increase was 9.02% (active).
For `COc1cccc(OCCOc2cccc(/C=N/n3cnnc3)c2)c1`, the reporter increase was 10.7% (active).
For `Cn1c(NN)nc2sc3c(c2c1=O)CCC3`, the reporter increase was 11.1% (active).
For `Brc1ccc2nc(N3CCCC3)sc2c1`, the reporter increase was 18.3% (active).
`O=C(N/N=C/c1ccco1)c1csc2c1CCCC2` was tested, and the reporter increase was 9.05% (active).
In the case of `CCOC(=O)COc1nc(C)cc(C(F)(F)F)c1C#N`, the reporter increase was 8.86% (active).
With `Cc1nnc(CN(C)Cc2cn[nH]c2-c2ccc(-c3ccccc3)cc2)o1` the reporter increase was 10.8% (active).
With `Cc1nc2cc(NC(=O)NC3CC3)ccc2n1C` the reporter increase was 12.8% (active).
With `Cc1cccc(OCC(=O)Nc2ccccc2F)c1` the reporter increase was 12.9% (active).
In the case of `Cc1ccc2c(Cl)c(C(=O)NCCCn3ccnc3)sc2c1`, the reporter increase was 18.1% (active).
